PubChem BioAssay (NCI)
The panel holds about 83,000 compounds, 20% with a hit somewhere; the sample as a whole holds those more often.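 Cell lines were cultured in 96-well plates, exposed to a single compound concentration, and assessed for percent growth 48 hours later.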 Values without a mark were called inactive. Active and inactive are the calls of the source. The calls were made as follows: active = growth percent below 10; inactive = the rest.

What was measured:
Assay in all cases: NCI-60 one-dose screen, 48 h (100 = growth as untreated, 0 = no growth, -100 = all killed)
Conditions in all cases: 10 µM
786-0 renal = test system: 786-0 renal
MALME-3M melanoma = test system: MALME-3M melanoma
EKVX NSCLC = test system: EKVX NSCLC
SN12C renal = test system: SN12C renal
TK-10 renal = test system: TK-10 renal
ACHN renal = test system: ACHN renal
A498 renal = test system: A498 renal
CCRF-CEM leukemia = test system: CCRF-CEM leukemia
RPMI-8226 leukemia = test system: RPMI-8226 leukemia
OVCAR-5 ovarian = test system: OVCAR-5 ovarian
OVCAR-4 ovarian = test system: OVCAR-4 ovarian
IGROV1 ovarian = test system: IGROV1 ovarian
OVCAR-3 ovarian = test system: OVCAR-3 ovarian
NCI/ADR-RES ovarian = test system: NCI/ADR-RES ovarian
BT-549 breast = test system: BT-549 breast
MDA-MB-435 melanoma = test system: MDA-MB-435 melanoma
MCF7 breast = test system: MCF7 breast
HCT-116 colon = test system: HCT-116 colon
HCC-2998 colon = test system: HCC-2998 colon
KM12 colon = test system: KM12 colon

SMILES | growth (786-0 renal) | growth (MALME-3M melanoma) | growth (EKVX NSCLC) | growth (SN12C renal) | growth (TK-10 renal) | growth (ACHN renal) | growth (A498 renal) | growth (CCRF-CEM leukemia) | growth (RPMI-8226 leukemia) | growth (OVCAR-5 ovarian) | growth (OVCAR-4 ovarian) | growth (IGROV1 ovarian) | growth (OVCAR-3 ovarian) | growth (NCI/ADR-RES ovarian) | growth (BT-549 breast) | growth (MDA-MB-435 melanoma) | growth (MCF7 breast) | growth (HCT-116 colon) | growth (HCC-2998 colon) | growth (KM12 colon)
CC(=O)Oc1ccccc1C(=O)[Se]C(=NC(C)C)NC(C)C | -95.9% (active) | -43.5% (active) | -94% (active) | -78.7% (active) | -98.5% (active) | -80.8% (active) | -24.8% (active) | -1.77% (active) | -20% (active) | -66.5% (active) | -56% (active) | -89.8% (active) | -93.7% (active) | -25.3% (active) | -94.7% (active) | -94.1% (active) | -55% (active) | -82.4% (active) | -91% (active) | -89.6% (active)
CC1=C2C(=C[C@@](C)(COP(=O)(Oc3ccccc3)Oc3ccccc3)[C@@H]2O)C(=O)[C@@](C)(O)C12CC2 | -16.1% (active) | -96.7% (active) | -52.5% (active) | -76.3% (active) | -22.2% (active) | -56.8% (active) | -39.4% (active) | 12.5% | 9.34% (active) | -64.5% (active) | -72.9% (active) | -75.8% (active) | -75.4% (active) | -75.5% (active) | -2.47% (active) | -77.1% (active) | 4.25% (active) | 0.872% (active) | -85.5% (active) | -29.3% (active)
O=C(/C=C/c1ccc(F)cc1)c1nc2ccccc2n1Cc1ccc(Br)cc1 | -82.4% (active) | -77.9% (active) | -91.5% (active) | -40.4% (active) | -19.1% (active) | -73.9% (active) | 58.6% | -1.81% (active) | -34.7% (active) | -55.1% (active) | 19.2% | -35% (active) | -73.6% (active) | -59.8% (active) | -78.1% (active) | -74% (active) | -27.4% (active) | -79.4% (active) | -97.6% (active) | -25.3% (active)
C#CC[Se]C(=O)c1ccc(C(=O)[Se]CC#C)s1 | 82.2% | 98.1% | 48.4% | 85.9% | 84.8% | 43.6% | 101% | 77.4% | 86% | 81.3% | 103% | 85.5% | 84.5% | 76.1% | 101% | 95.8% | 91.5% | 14% | 94.7% | 42.8%
O=C(NC([Se])=NC1CCCCC1)c1ccc2c(c1)OCO2 | 44.1% | 57.3% | 56.8% | 51.9% | 55.5% | 17% | 31.3% | 35.3% | 63% | 72% | 70.5% | 43.6% | 25.3% | 34.4% | 96.7% | 86.4% | 81.6% | 24.7% | 74.1% | 32.4%
C=CC[Se]C(=O)c1cncc(C(=O)[Se]CC=C)c1 | -97.3% (active) | -67% (active) | -97.9% (active) | -95.6% (active) | -20.3% (active) | -12.9% (active) | 29.9% | -39.9% (active) | -42.2% (active) | -86.6% (active) | -62.8% (active) | -92% (active) | -89.5% (active) | -70.2% (active) | -94.9% (active) | -62.9% (active) | -42.7% (active) | -86.4% (active) | -92.6% (active) | -73.1% (active)
COc1ccc2cc([C@H](C)C(=O)[Se]CCC#N)ccc2c1 | -83.9% (active) | -44.7% (active) | -83.7% (active) | -16.8% (active) | -90.4% (active) | -50% (active) | -71.1% (active) | 7.91% (active) | -17.8% (active) | -31.8% (active) | -44.3% (active) | -51.7% (active) | -61% (active) | -14.4% (active) | -8.75% (active) | -69.7% (active) | -8.25% (active) | -62% (active) | 10.1% | 5.84% (active)
C=CC[Se]C(=O)c1ccc(C(=O)[Se]CC=C)s1 | -96.3% (active) | -47.7% (active) | -89.2% (active) | -55.8% (active) | -80% (active) | -45.6% (active) | -5.42% (active) | -12% (active) | -26.8% (active) | -61.8% (active) | -67.6% (active) | -78.9% (active) | -92.9% (active) | -23.1% (active) | -92.3% (active) | -82.8% (active) | -55.4% (active) | -77.9% (active) | -85.7% (active) | -85.1% (active)
COc1cc(OC)c(/C=C/C(=O)c2nc3ccccc3n2Cc2ccc(F)cc2)c(OC)c1 | 85% | 105% | 73.5% | 77.3% | 109% | 75.2% | 130% | 64.5% | 78.4% | 112% | 56.7% | 101% | 98.4% | 78.2% | 77.8% | 83.5% | 56.1% | 74.8% | 105% | 91.4%
COC(=O)C[C@](O)(CCC(C)C)C(=O)O[C@@H]1C(OC)=C[C@]23CCCN2CCc2cc4c(cc2[C@H]13)OCO4 | -46.8% (active) | -90.9% (active) | -23.9% (active) | -26.7% (active) | -23.8% (active) | -25.1% (active) | -46.5% (active) | -12% (active) | -30.2% (active) | -35.9% (active) | -42.4% (active) | -29.3% (active) | -26.9% (active) | -29.7% (active) | -42% (active) | -84% (active) | -19.4% (active) | -27.5% (active) | -89.9% (active) | -20.8% (active)
COc1ccc(OC)c(/C=C/C(=O)c2nc3ccccc3n2Cc2ccc(F)cc2)c1 | -57.7% (active) | -36.9% (active) | -62.1% (active) | 4.76% (active) | 13.1% | -48.2% (active) | 116% | -18.5% (active) | -36.8% (active) | -43% (active) | 37.9% | -7.29% (active) | -12% (active) | -41.5% (active) | -58.2% (active) | -46.9% (active) | 2.95% (active) | -91.1% (active) | -93.6% (active) | -20.9% (active)
N#C[Se]CC(=O)Nc1cccc(C(F)(F)F)c1 | -54% (active) | -95.3% (active) | -94.5% (active) | -78.1% (active) | -79.8% (active) | -38% (active) | -69.6% (active) | 22.5% | 10.2% | -36.7% (active) | 36.8% | -64.5% (active) | -13.7% (active) | -60.8% (active) | -90.2% (active) | -18.1% (active) | 6% (active) | -66.8% (active) | 54.7% | 41.5%
COc1cc(OC)c(S(=O)(=O)N(CCCl)CCCl)cc1C(=O)/C=C/c1cc(OC)c(OC)c(OC)c1 | -59.7% (active) | -15.6% (active) | 12.3% | 8.6% (active) | 3.84% (active) | 2.37% (active) | -0.926% (active) | 1.08% (active) | -24.3% (active) | -1.21% (active) | 23.2% | 0.296% (active) | -3.7% (active) | 4.75% (active) | -84.7% (active) | -31.5% (active) | -39.2% (active) | -87.7% (active) | -91.1% (active) | -61.2% (active)
